# Source: PubChem BioAssay (NCATS)
# Active and inactive are the calls of the source. The rule behind the calls is not given here.
# Test system: HIV-1 nucleocapsid protein NCp7 (binding to TG oligonucleotide)
# Assay: HIV Nucleocapsid (AID 346);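 note: potency is for inhibitors that block NC binding and lower polarization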
# Conditions: HIV-1 NC / fluorescein-TGTGTGTG probe, fluorescence polarization
# Method in brief: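 Fluorescence polarization readout: labelled TG4xF oligo (10 nM) with 100 nM nucleocapsid protein, high-salt (250mM NaCl) Hepes pH 7.5 buffer containing zinc and fresh reducing agents. Compounds added by pin tool; incubation 1 hr, room temperature.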
# Potency is the fitted concentration of half-maximal effect.
row,Compound,Potency
1,COCC(=O)N1CCC2(CC1)CN(c1ccc(-c3ccccc3)cc1)C2,> 20 µM (inactive)
2,CS(=O)(=O)N1CCC2(CCCN(C(=O)Nc3ccccc3)C2)CC1,> 20 µM (inactive)
3,Cc1noc(C)c1-c1cc(N(C)Cc2ccco2)ncn1,> 20 µM (inactive)
4,COc1cccc(Cn2c(=O)c(-c3cccc(C#N)c3)nc3cnc(N4CCN(C)CC4)nc32)c1,> 20 µM (inactive)
5,COc1ccc(-c2nc3cnc(Nc4cccc(OC)c4)nc3n(C[C@H]3CCCO3)c2=O)cc1,14.4 µM (inactive)
6,COc1cccc(-c2nccc(NCc3cccs3)n2)c1,> 20 µM (inactive)
7,Cc1nc2cnc(Nc3ccccc3)nc2n(C)c1=O,> 4 µM (inactive)
8,COCCn1c(=O)c(-c2ccccc2)nc2cnc(N3CCOCC3)nc21,> 20 µM (inactive)
9,COc1ccccc1CNc1cc(-c2ccccc2OC)ncn1,> 20 µM (inactive)
10,Cc1ccccc1-c1cncnc1NCCN1CCOCC1,> 20 µM (inactive)
11,Cc1nc2cnc(N(C)C)nc2n(C2CC2)c1=O,> 20 µM (inactive)
12,CC(=O)N1CCC2(CC1)CCN(c1ccccc1)CC2,> 20 µM (inactive)
13,COc1ccc(NC(=O)N2CCC3(CC2)CCN(C(=O)c2cc(C(F)(F)F)cc(C(F)(F)F)c2)CC3)cc1,> 20 µM (inactive)
14,Cc1nc2cnc(Oc3ccccc3)nc2n(C)c1=O,> 20 µM (inactive)
15,COc1ccc(NC(=O)N2CC[C@@]3(CCCN(C(=O)c4cccc(F)c4)C3)C2)cc1,> 20 µM (inactive)
16,Cc1nc2cnc(OCc3ccccc3)nc2n(C)c1=O,> 20 µM (inactive)
17,c1cncc(-c2ccc3ncnc(NC4CCNCC4)c3c2)c1,> 20 µM (inactive)
18,Cc1noc(C)c1-c1cc(NC2CCNCC2)ncn1,> 20 µM (inactive)
19,O=C(c1ccncc1)N1CCC2(CC1)CN(c1ccccc1)C2,> 20 µM (inactive)
20,COCC(=O)N1CCC2(CC1)CCN(C(=O)Nc1ccc(OC)cc1)CC2,> 20 µM (inactive)
21,CN1CCN(c2ncnc3ccc(-c4ccoc4)cc23)CC1,> 20 µM (inactive)
22,CN(C)c1ncc2ncc(=O)n(CCc3ccccc3)c2n1,> 20 µM (inactive)
23,O=C(c1cccc(F)c1)N1CCC2(CC1)CN(c1ccccc1)C2,> 20 µM (inactive)
24,CN1CCN(c2nc(-c3cccc(C#N)c3)nc3ccccc23)CC1,> 20 µM (inactive)
25,COc1ccc(CNc2ncncc2-c2ccccc2OC)c(OC)c1,> 20 µM (inactive)
